# Measured values published in PubChem BioAssay (EPA / NIEHS).
# Some compounds were tested as several samples or in several runs, with calls that do not always agree. Active and inactive are the calls of the source. Rule for the calls: active = hit-call score of the fitted dose curve at least 0.9, where 1 is the maximum; inactive = score below 0.9.
# Read-out: Vascular cell adhesion molecule 1 (VCAM1), VCAM1 (gene 7412)
# Test: BSK_hDFCGF_VCAM1: BioMAP Diversity Plus: hDFCGF Assay for Vascular cell adhesion molecule 1 (VCAM1) Biomarker Activity (AID 2283065)
# Settings: primary human foreskin fibroblasts; actives raise or lower the signal
# Description: BSK_hDFCGF is a cell-based, multiplexed-readout assay that uses foreskin fibroblast, a human skin primary cell, with measurements taken at 24 hours after chemical dosing in a 96-well plate.BSK_hDFCGF_VCAM1 is an assay component measured in the BSK_hDFCGF assay. It measures VCAM-1 antibody related to regulation of gene expression using ELISA technology.Data from the assay component BSK_hDFCGF_VCAM1 was analyzed into 1 assay endpoint. This assay endpoint, BSK_hDFCGF_VCAM1, was analyzed with bidirectional fitting relative to DMSO as the negative control and baseline of activity. Using a type of binding reporter, gain or loss-of-signal activity can be used to understand changes in the signaling as they relate to the gene VCAM1. Furthermore, this assay endpoint can be referred to as a primary readout, because this assay has produced multiple assay endpoints where this one serves a signaling function. To generalize the intended target to other relatable targets, this assay endpoint is annotated to the cell adhesion molecules intended target family, where the subfamily is Immunoglobulin CAM.
# The levels of cell surface (or secreted, indicated by the prefix "s") biomarker endpoints were measured by ELISA. Overt cytotoxicity to cells in confluent adherent cultures (all systems other than the BT system) was assessed by measuring total protein levels using sulforhodamine B (SRB) staining in parallel cultures at the time of biomarker measurements, indicated as SRB endpoints. For proliferation assays for adherent cell types, individual cell types are cultured at sub-confluence and relative cell numbers quantified by SRB staining at time points optimized for each system (48 h: 3C and CASM3C systems; 72 h: BT and HDF3CGF systems; 96 h: SAg system). SRB was performed by staining cells with 0.1% SRB after fixation with 10% TCA and reading wells at 560 nm.Viability and proliferation of PBMC (T cells) was quantified by Alamar Blue reduction for the SAg and BT systems. For PBMC viability (referred to as PBMC Cytotoxicity within the assay endpoint names), cells were plated (75,000/well in a 96-well plate) and then chemical samples added for 1 h before addition of activators, SEB and TSST-1 (20 ng/mL final concentration each). Cells were incubated for 90 h. Then, Alamar Blue (20 uL/well) (Invitrogen, Cat DAL1100) was added for 6 h, and the plates were read with a fluorescence microplate reader at 546/580 nm (excitation/emission). For PBMC proliferation, cells were plated and activated as above but incubated for only 16 h prior to addition of Alamar Blue. Plates were read after 6 h.
Structure (SMILES),AC50,outcome
Oc1cccc(-c2ccccc2)c1,31.6 µM (active),–
Oc1ccc(Cc2ccc(O)cc2)cc1,–,inactive
COCC(=O)N(c1c(C)cccc1C)[C@H](C)C(=O)OC,–,inactive
CC(C=O)Cc1ccc2c(c1)OCO2 (stereo not given),–,inactive
Cc1cc(C(C)(C)c2ccc(O)c(C)c2)ccc1O,–,inactive
CCCCCCCCCCCCN(C)C,–,inactive
C[C@]12CC[C@@H](O)C[C@@H]1CC[C@@H]1[C@@H]2CC[C@]2(C)C(=O)CC[C@@H]12,–,inactive
[Cl][Sn]([c]1ccccc1)([c]1ccccc1)[c]1ccccc1,0.0996 µM (active),–
Cc1cc(Cl)ccc1N,–,inactive
OC(Cc1ccccc1Cl)(Cn1cncn1)C1(Cl)CC1 (stereo not given),–,inactive
CCCCOC(=O)COC(=O)c1ccccc1C(=O)OCCCC,26.6 µM (active),inactive
c1ccc2sc(SNC3CCCCC3)nc2c1,–,inactive
CCOP(=O)(OCC)SCCSCC,–,inactive
CC(C)(C)c1ccccc1O,–,inactive
O=C(Cc1ccccc1)OCCc1ccccc1,–,inactive
CCOC(=O)C(SP(=S)(OC)OC)c1ccccc1 (stereo not given),20 µM (active),–
O=C(O)COc1cc(Cl)c(Cl)cc1Cl,–,inactive
OCCCCO,–,inactive
CCOP(=S)(OCC)OP(=S)(OCC)OCC,30.4 µM (active),–
O=[N+]([O-])c1ccc(Nc2ccccc2)cc1,–,inactive

Structure (SMILES),AC50,outcome
CC(C)(C)c1cc([N+](=O)[O-])cc(C(C)(C)C)c1O,–,inactive
OC(Cc1ccccc1Cl)(Cn1[nH]cnc1=S)C1(Cl)CC1 (stereo not given),17.8 µM (active),–
N#CCCC(Br)(C#N)CBr (stereo not given),3.74 µM (active),–
CC1(C)[C@H](C(=O)O[C@H](C#N)c2cccc(Oc3ccccc3)c2)[C@@H]1/C=C(\Cl)C(F)(F)F,–,inactive
CCCCCCCCCCCCc1cccc(S(=O)(=O)O)c1,12 µM (active),–
CC(C)(COCC1CO1)COCC1CO1 (stereo not given),–,inactive
COc1ccccc1N,–,inactive
O=c1oc2ccccc2c(O)c1C(CC(O)c1ccc(-c2ccc(Br)cc2)cc1)c1ccccc1 (stereo not given),5.3 µM (active),–
CCOC(=O)CC(=O)CCl,20 µM (active),–
Oc1cc(Cl)c(Cl)cc1Cl,7.54 µM (active),–
CCCCN(CCCC)C(=S)[S-].CCCCN(CCCC)C(=S)[S-].[Ni+2],–,inactive
CCC(C)(C#N)N=NC(C)(C#N)CC (stereo not given),–,inactive
Cc1ccc2nc3sc(=O)sc3nc2c1,5 µM (active),–
Oc1c(Br)cc(Br)cc1Br,–,inactive
C=CC(Cl)CCl (stereo not given),–,inactive
CC(C)O.CC(C)O.OCCN(CCO)CCO.OCCN(CCO)CCO.[Ti],–,inactive
O=C(CCl)NCO,–,inactive
Cc1cccc(OP(=O)(Oc2cccc(C)c2)Oc2cccc(C)c2)c1,–,inactive
CC(C)=CC1C(C(=O)OCc2cccc(Oc3ccccc3)c2)C1(C)C (stereo not given),12.4 µM (active),–
